{"source": "PubChem BioAssay (NCATS)", "note": "Inconclusive results are not listed. Calls of active or inactive are those of the source. Calls follow the shape of the full dose curve. Starred links: 1 amine or outer side, 2 acyl side, 3 side chain; linkers in the order of their positions; H or OH if unused. Non-standard residues stand in square brackets, D forms with d. Residues, ends and D or L forms follow the SMILES beside them. X1 = CCCCCCCCCC(=O)[C@H](C(=O)[*:2])[C@@H]1CNC(=O)[C@@H](N[*:1])CS1", "data": [{"assay": "qHTS for inhibitors of Rabies Virus screened against the NCATS CANVASS Library (AID 1347402)", "settings": "Rabies virus infection cell assay; series mostly up to 45.9 µM", "values": [{"smiles": "CCCCCCCCCC(=O)[C@@H]1C(=O)N[C@@H](CC(C)C)C(=O)N[C@H](C)C(=O)N2CCC[C@H]2C(=O)N[C@@H](C(C)C)C(=O)N[C@H]2CS[C@H]1CNC2=O", "note": "(cyclo(L[dA]PV[X1]))", "outcome": "inactive"}, {"smiles": "CC1C(=O)C23CCC1C[C@@]21O[C@H]2C(C)(C)C=CC(=O)[C@@]23COC1=O", "note": "(some centres not stated)", "outcome": "inactive"}, {"smiles": "C=C(NC(=O)c1csc(-c2nc3c(cc2O)-c2nc(cs2)C(=O)NC(C(C)O)C(=O)N/C(=C(\\C)O)c2nc(cs2)C(=O)NC2c4nc(cs4)C(=O)NC(COC(=O)c4c5c6c(cccc6n4O)COC(=O)[C@@H](OC4C[C@](C)(O)[C@H](N(C)C)[C@H](C)O4)C2OC5)c2nc-3cs2)n1)C(N)=O", "note": "(some centres not stated)", "outcome": "inactive"}, {"smiles": "O=C1CCC(=O)N(O)CCCCCNC(=O)CCC(=O)N(O)CCCCCNC(=O)CCC(=O)N(O)CCCCCN1", "outcome": "inactive"}, {"smiles": "CN1CC[C@@]2([C@@]34CCN(C)[C@@H]3Nc3ccccc34)c3ccccc3N[C@@H]12", "outcome": "inactive"}, {"smiles": "C/C(=C\\[C@@H](C)CC/C=C/CC/C=C/C(=O)O)[C@H](O)[C@H](C)C(=O)CCCC1CC(=O)NC(=O)C1", "outcome": "inactive"}, {"smiles": "CC1=CC[C@@]2(C[C@@H]1O)[C@@H](C(=O)O)CC[C@H]2C(C)C", "outcome": "inactive"}]}]}
